SMILES strings stand for the structures. Compounds without any hit were thinned out: in the full panel of roughly 83,000, 20% have a hit.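 The endpoint reported here, percent growth, reads 100 for growth as untreated, 0 for no net growth and -100 for all cells dead.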 Values without a mark were called inactive. Calls of active or inactive are those of the source. Rule for the calls: active = growth percent below 10; inactive = the rest.

Some test systems named below: NCI-H23 lung; NCI-H322M lung; HOP-62 NSCLC; NCI-H460 lung; HOP-92 NSCLC; NCI-H522 lung; A549/ATCC NSCLC; 786-0 renal; COLO 205 colon; DU-145 prostate; K-562 leukemia; MALME-3M melanoma; MDA-MB-231 breast; RXF 393 renal; SF-268 CNS; SF-295 CNS; SF-539 CNS; UACC-257 melanoma; M14 melanoma; HCT-15 colon.
Assay in all cases: NCI-60 one-dose screen, 48 h (100 = growth as untreated, 0 = no growth, -100 = all killed)
Details in all cases: 10 µM unless noted

Regarding `CCOC(=O)C1(Cc2ccccc2)CCN(Cc2cccc(OC)c2O)CC1`, the growth was 18.3% in the assay on NCI-H23 lung; 20.3% in the assay with NCI-H322M lung; 12.9% in the assay on HOP-62 NSCLC; -13% (active) with NCI-H460 lung; 30.6% with HOP-92 NSCLC; 17.1% in the assay with NCI-H522 lung. Besides, the growth in the assay with A549/ATCC NSCLC was 2.47% (active); with 786-0 renal it was 6.33% (active); with COLO 205 colon, 10.2%; in the assay with DU-145 prostate, 10.8%; in the assay with K-562 leukemia, 8.73% (active); in the assay with MALME-3M melanoma, 12%. Also, the growth was 22.1% in the assay with MDA-MB-231 breast; -13.9% (active) in the assay on RXF 393 renal; 5.65% (active) in the assay on SF-268 CNS; -22.2% (active) in the assay with SF-295 CNS; 5.93% (active) in the assay on SF-539 CNS; -4.96% (active) with UACC-257 melanoma. Further, the figures for the growth in the assay with M14 melanoma and in the assay with HCT-15 colon were 2.78% (active) and 24%, respectively.
In the case of `O=c1c(-c2nc3ccccc3[nH]2)cc2ccccc2n1Cc1cn(Cc2ccc(F)cc2)nn1`, the growth with NCI-H23 lung was 23.5%; in the assay on NCI-H322M lung it was 19.4%; with HOP-62 NSCLC, 21.4%; in the assay on NCI-H460 lung it was -10.7% (active); with HOP-92 NSCLC, 34.9%; with NCI-H522 lung, 19.5%. For the same molecule, the growth with A549/ATCC NSCLC was 11.4%; with 786-0 renal, -23.2% (active); with COLO 205 colon, 18.2%; with DU-145 prostate, -23.5% (active); in the assay on K-562 leukemia, 17.7%; with MALME-3M melanoma, 12.8%. The growth with MDA-MB-231 breast is 4.33% (active); in the assay with RXF 393 renal, -25.5% (active); in the assay on SF-268 CNS it was 29.4%; with SF-295 CNS it was 1.67% (active); in the assay with SF-539 CNS it was -55.9% (active); in the assay on UACC-257 melanoma it was 49.9%. Also, the growth with M14 melanoma was -20.7% (active); in the assay with HCT-15 colon it was 16.9%.
Take `C=CCN1C(=O)/C(=c2\sc3n(c2=O)NC2C(N=3)N(CC)C(=O)N2CC)c2ccccc21` (stereo not given): the growth with NCI-H23 lung is 43.7%; with NCI-H322M lung, 57%; in the assay on HOP-62 NSCLC, 62.7%; with NCI-H460 lung, 15%; in the assay with HOP-92 NSCLC, 108%; in the assay on NCI-H522 lung it was 25.9%. Moreover, the growth in the assay with A549/ATCC NSCLC is 42.5%; in the assay with 786-0 renal, 57.5%; in the assay on COLO 205 colon, 11.1%; in the assay on DU-145 prostate, 26%; in the assay with K-562 leukemia, 11.3%; in the assay with MALME-3M melanoma it was 67.6%. Besides, the growth in the assay with MDA-MB-231 breast was 38.4%; in the assay with RXF 393 renal it was 13.7%; in the assay on SF-268 CNS it was 59.7%; in the assay with SF-295 CNS, 37.3%; with SF-539 CNS, -5.16% (active); in the assay with UACC-257 melanoma it was 82.4%. The growth in the assay on M14 melanoma is 16.5%; with HCT-15 colon, 25%.
In the case of `Cc1ccc(F)cc1NC(=O)c1cc(Cl)ccc1Nc1ccccc1`, the growth is 60.1% with NCI-H23 lung; 62.4% with NCI-H322M lung; 83.9% in the assay on HOP-62 NSCLC; 40.2% with NCI-H460 lung; 75.9% with HOP-92 NSCLC; 47.7% in the assay with NCI-H522 lung. Further, the growth in the assay with A549/ATCC NSCLC was 42.3%; in the assay with 786-0 renal, 68.1%; in the assay on COLO 205 colon it was 16%; in the assay on DU-145 prostate it was 69.6%; in the assay with K-562 leukemia, 22.3%; in the assay with MALME-3M melanoma, 83%. Moreover, the growth is 69.7% with MDA-MB-231 breast; 68.3% in the assay with RXF 393 renal; 55% in the assay with SF-268 CNS; 13.7% with SF-295 CNS; 62.5% in the assay with SF-539 CNS; 65.7% with UACC-257 melanoma. Besides, the growth in the assay with M14 melanoma was 45.1%; in the assay on HCT-15 colon it was 38.4%.
Turning to `CCCN1C(=O)N(CCC)C2C1NN=c1s/c(=C3\C(=O)N(C(C)C)c4ccccc43)c(=O)n12` (stereo not given), the growth was 76% in the assay with NCI-H23 lung; 78% in the assay on NCI-H322M lung; 41.9% with HOP-62 NSCLC; 35.3% with NCI-H460 lung; 27.1% with HOP-92 NSCLC; 22.4% with NCI-H522 lung. Also, the growth in the assay with A549/ATCC NSCLC is 43.9%; in the assay with 786-0 renal it was -6.03% (active); with COLO 205 colon, 43.8%; in the assay with DU-145 prostate, 53.5%; with K-562 leukemia it was 11.3%; with MALME-3M melanoma it was 36.5%. The growth in the assay with MDA-MB-231 breast is 41.8%; with RXF 393 renal, 12.2%; in the assay with SF-268 CNS, 46.8%; in the assay with SF-295 CNS it was 22.2%; in the assay on SF-539 CNS it was 23.1%; with UACC-257 melanoma, 53.8%. The growth was 37.8% in the assay on M14 melanoma and 24.4% with HCT-15 colon.
For the molecule `O=C1OC(c2ccccc2)(c2ccccc2)c2ccsc21`, the growth was 113% with NCI-H23 lung; 90.7% with NCI-H322M lung; 117% in the assay with HOP-62 NSCLC; 98.8% in the assay with NCI-H460 lung; 87.1% with HOP-92 NSCLC; 92.6% in the assay on NCI-H522 lung. Moreover, the growth is 101% with A549/ATCC NSCLC; 103% in the assay with 786-0 renal; 121% in the assay on COLO 205 colon; 104% with DU-145 prostate; 87% in the assay on K-562 leukemia; 87.2% in the assay with MALME-3M melanoma. Further, the growth was 100% in the assay with MDA-MB-231 breast; 114% with RXF 393 renal; 97.3% in the assay with SF-268 CNS; 97.2% with SF-295 CNS; 98.9% in the assay with SF-539 CNS; 103% with UACC-257 melanoma. Moreover, the growth is 106% in the assay on M14 melanoma and 95.2% in the assay on HCT-15 colon.
For the molecule `COc1cc2nc(-c3cccc4cccnc34)nc(NC3CCN(Cc4ccccc4)CC3)c2cc1OC`, the growth in the assay on NCI-H23 lung is -72.2% (active); with NCI-H322M lung, -71.3% (active); in the assay with HOP-62 NSCLC, -73.9% (active); in the assay with NCI-H460 lung, -73.6% (active); in the assay on HOP-92 NSCLC, -73.2% (active); with NCI-H522 lung, -52.1% (active). In addition, the growth was -72.7% (active) with A549/ATCC NSCLC; -71.4% (active) in the assay with 786-0 renal; -75.5% (active) in the assay with COLO 205 colon; -93.6% (active) in the assay with DU-145 prostate; -49.4% (active) in the assay on K-562 leukemia; -76.6% (active) in the assay on MALME-3M melanoma. Also, the growth in the assay on MDA-MB-231 breast is -89.5% (active); with RXF 393 renal it was -79.8% (active); in the assay on SF-268 CNS, -68.8% (active); in the assay with SF-295 CNS, -87.2% (active); with SF-539 CNS it was -86.6% (active); with UACC-257 melanoma, -62.4% (active). In addition, the growth was -80% (active) in the assay with M14 melanoma and -80.9% (active) in the assay with HCT-15 colon.
With `CN1C(=O)N(C)C2C1NN=c1s/c(=C\c3ccc(Cl)cc3Cl)c(=O)n12` (stereo not given), the growth is 29% with NCI-H23 lung; 38.3% with NCI-H322M lung; 54.3% with HOP-62 NSCLC; 3.01% (active) in the assay with NCI-H460 lung; 97.6% in the assay with HOP-92 NSCLC; 17.5% in the assay with NCI-H522 lung. The growth in the assay on A549/ATCC NSCLC is 25.1%; with 786-0 renal it was 24%; in the assay on COLO 205 colon, 1.82% (active); in the assay on DU-145 prostate it was 5.98% (active); in the assay with K-562 leukemia, 7.76% (active); in the assay on MALME-3M melanoma, 62.4%. Besides, the growth in the assay on MDA-MB-231 breast was 30.4%; in the assay on RXF 393 renal it was 16.2%; in the assay with SF-268 CNS it was 31.6%; in the assay on SF-295 CNS it was 17.4%; with SF-539 CNS, 1.09% (active); in the assay on UACC-257 melanoma, 75.8%. Also, the growth is 7.37% (active) with M14 melanoma and 15.8% in the assay with HCT-15 colon.

Values taken from PubChem BioAssay (NCI).
